We go through 65 compounds from PubChem BioAssay AID624255 (Broad Institute, 2012).

Usually inhibition stands for the drop in the measured response relative to a control, in per cent.

SMILES strings stand for the structures. Screen size: about 77,000 compounds; about 4,600 (6%) were called active. Roughly 1% stayed inconclusive and do not appear here. This excerpt belongs to a sample that is enriched for actives. Values without a mark were called inactive.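 Rule for the calls: active = mean inhibition above about 93%, with at least 55% of replicates each passing it (limit read from the data, passing the limit was not always enough); inconclusive = only one of those two conditions holds; inactive = neither condition holds.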

The test in a line: T. cruzi intracellular proliferation inhibitors, primary screen, cell-based, beta-gal Tulahuen parasites, NIH3T3 host, luminescence (AID 624255). Particulars: T. cruzi beta-gal in NIH3T3, GalScreen luminescence, 90 h; at 8.34 µM; active compounds read high.
On to `C[C@H]1CN([C@@H](C)CO)S(=O)(=O)c2ccc(C#CCN(C)C)cc2O[C@H]1CN(C)C(=O)CN(C)C`, for which the inhibition was -25.5%.

As for `Cc1ccc(S(=O)(=O)N(C)C[C@H]2OCCCC[C@H](C)Oc3ccc(NC(=O)Cc4ccccc4)cc3C(=O)N([C@@H](C)CO)C[C@@H]2C)cc1`, the inhibition was 110% (active).

Turning to `Cc1ccccc1S(=O)(=O)Nc1ccc2c(c1)C(=O)N(C)[C@H]1CC[C@@H](CC(=O)O)O[C@H]1CO2`, the inhibition was 13.1%.

As to `Cn1cnc(CCNC(=O)C[C@H]2CC[C@H]3[C@@H](COC[C@@H](O)CN3C(=O)Nc3ccc(C(F)(F)F)cc3)O2)c1`, the inhibition was 28.4%.

In the case of `COc1cccc(S(=O)(=O)N[C@@H]2CC[C@H](CCNC(=O)Cc3ccncc3)O[C@@H]2CO)c1`, the inhibition is -52.5%.

For the compound `CN1c2ccc(-c3ccc(C#N)cc3)cc2[C@@H]2[C@@H](CCN2C(=O)C2CCCCC2)[C@H]1CO`, the inhibition was 50.3%.

Consider `C[C@H]1CN([C@@H](C)CO)S(=O)(=O)c2ccc(C#CCN(C)C)cc2O[C@@H]1CN(C)Cc1ccc(F)cc1`, for which the inhibition was 115% (active).

In the case of `N#C[C@@H]1[C@@H](c2ccccc2)[C@@H](CO)N1C(=O)c1cc(Cl)cc(Cl)c1`, the inhibition is 90.7%.

As to `O=C([C@H]1[C@H](CO)[C@H]2Cn3c(ccc(C4=CCCCC4)c3=O)[C@@H]1N2)N1CCCCC1`, the inhibition was 60.4%.

Regarding `O=C(CN1CCOCC1)N1CCCCN2[C@H](C1)[C@H](c1ccc(-c3ccccc3F)cc1)[C@@H]2CO`, the inhibition was 26.1%.

For `COc1ccc(NC(=O)N(C)C[C@H]2Oc3c(NC(=O)NC(C)C)cccc3C(=O)N([C@@H](C)CO)C[C@H]2C)cc1`, the inhibition is 39.4%.

With `COc1cccc(S(=O)(=O)N2C[C@@H](O)COC[C@@H]3O[C@H](CC(=O)Nc4ccccc4)CC[C@H]32)c1`, the inhibition was 109% (active).

Regarding `COc1ccc(NC(=O)Nc2ccc3c(c2)[C@H]2C[C@H](CC(=O)NC4CCCCC4)O[C@H](CO)[C@H]2O3)cc1`, the inhibition was -22.1%.

Turning to `CCCNC(=O)C[C@H]1CC[C@H]2[C@@H](COC[C@H](O)CN2C(=O)Nc2c(C)noc2C)O1`, the inhibition was -19.4%.

`COc1ccccc1-c1ccc2n(c1=O)C[C@H]1[C@H](CO)[C@@H](C(=O)N[C@@H](C)c3ccccc3)[C@@H]2N1C`: the inhibition is 18.4%.

`C[C@@H]1CCCCO[C@H](CN(C)Cc2ccccc2)[C@H](C)CN([C@@H](C)CO)C(=O)c2cc(NS(=O)(=O)c3ccccc3)ccc2O1`: the inhibition was 86%.

In the case of `COc1ccc(-c2ccc3c(c2)[C@@H]2[C@@H](CCN2S(=O)(=O)c2ccccc2F)[C@H](CO)N3)cc1`, the inhibition was 36.8%.

With `O=C(NC[C@@H]1[C@H](c2ccccc2)[C@H](CO)N1CC1CCCC1)c1cccnc1`, the inhibition was 15.8%.

For `COc1ccc(S(=O)(=O)N2CCCCN3[C@H](C2)[C@H](c2ccc(C#CCC(C)C)cc2)[C@@H]3CO)cc1`, the inhibition was 103% (active).

`C[C@@H]1CCCCO[C@H](CN(C)C(=O)c2ccccc2)[C@@H](C)CN([C@H](C)CO)C(=O)c2cc(NC(=O)Nc3cccc4ccccc34)ccc2O1`: the inhibition is -46.1%.

Consider `C[C@@H]1CN([C@H](C)CO)C(=O)c2cc(NC(=O)Nc3cccc4ccccc34)ccc2O[C@H]1CN(C)C(=O)Nc1ccccc1`, for which the inhibition was 45.7%.

With `COCC#Cc1ccc([C@@H]2[C@@H](CO)N3CCCCN(C(=O)COC)C[C@@H]23)cc1`, the inhibition is 12.3%.

As to `O=C(Nc1cc(F)ccc1F)N1CCCCN2[C@H](CO)[C@@H](c3ccc(-c4cccnc4)cc3)[C@@H]2C1`, the inhibition is 69.1%.

Regarding `C[C@H]1CCCCO[C@H](CN(C)S(=O)(=O)c2ccc(Cl)cc2)[C@@H](C)CN([C@@H](C)CO)C(=O)c2cc(NC(=O)Nc3ccc4c(c3)OCO4)ccc2O1`, the inhibition is 105% (active).

Turning to `CC=Cc1ccc2n(c1=O)C[C@H]1[C@H](CO)[C@@H](C(=O)NCC3CC3)N(Cc3nccs3)[C@@H]21` (mixture of isomers), the inhibition is -71.1%.

For `C[C@H]1CN([C@@H](C)CO)C(=O)c2ccccc2-c2ccccc2CO[C@@H]1CN(C)S(=O)(=O)c1ccc(C(F)(F)F)cc1`, the inhibition was 105% (active).

Turning to `COc1ccc(NC(=O)Nc2ccc3c(c2)C(=O)N([C@H](C)CO)C[C@@H](C)[C@@H](CN(C)C(=O)NC(C)C)OCCCC[C@H](C)O3)cc1`, the inhibition was 38.7%.

For `Cc1ccc(S(=O)(=O)N(C)C[C@H]2OCCCC[C@@H](C)Oc3ccc(NS(C)(=O)=O)cc3C(=O)N([C@H](C)CO)C[C@@H]2C)cc1`, the inhibition is -8.39%.

Take `COc1ccc(CN(C)C[C@H]2Oc3ccc(NS(=O)(=O)c4ccc(C)cc4)cc3C(=O)N([C@@H](C)CO)C[C@H]2C)cc1`: the inhibition was 37.9%.

On to `O=C(NCC1CC1)[C@H]1[C@H](CO)[C@H]2Cn3c(ccc(/C=C/c4ccccc4)c3=O)[C@@H]1N2C(=O)C1CCC1`, for which the inhibition was -126%.

On to `N#C[C@@H]1[C@@H](c2ccc(C3=CCCCC3)cc2)[C@@H](CO)N1C(=O)c1cccc(F)c1`, for which the inhibition was 5.72%.

Take `C[C@@H](NC(=O)[C@H]1[C@H](CO)[C@H]2Cn3c(cccc3=O)[C@H]2N1C(=O)C1CC1)c1ccccc1`: the inhibition is -11.1%.

In the case of `C/C=C/c1ccc([C@@H]2[C@H](CO)N(C(C)=O)[C@H]2CN(CC)C(=O)CN(C)C)cc1`, the inhibition is 81.2%.

Take `CCCNC(=O)N(C)C[C@@H]1Oc2ncc(C#Cc3ccccc3F)cc2C(=O)N([C@@H](C)CO)C[C@H]1C`: the inhibition was 116% (active).

`CCCC#Cc1cnc2c(c1)C(=O)N([C@H](C)CO)C[C@@H](C)[C@@H](CN(C)C(=O)Nc1ccccc1F)O2`: the inhibition was 11.2%.

On to `O=C([C@@H]1[C@@H](CO)[C@@H]2Cn3c(ccc(-c4ccccc4F)c3=O)[C@H]1N2C(=O)C1CCC1)N1CCCCC1`, for which the inhibition is -49%.

Take `C[C@@H]1CN([C@@H](C)CO)C(=O)Cc2cc(NC(=O)C3CCCCC3)ccc2O[C@@H]1CN(C)Cc1ccc(C(=O)Nc2ccccc2N)cc1`: the inhibition was 103% (active).

In the case of `CN1C(=O)c2cc(NS(=O)(=O)c3ccc(F)cc3)ccc2OC[C@@H]2O[C@@H](CC(=O)O)CC[C@H]21`, the inhibition is 20.4%.

With `C[C@@H]1CCCCO[C@@H](CN(C)S(C)(=O)=O)[C@@H](C)CN([C@@H](C)CO)C(=O)c2cc(NS(=O)(=O)c3ccc(Cl)cc3)ccc2O1`, the inhibition was 46.7%.

For the compound `CCCC(=O)Nc1ccc2c(c1)C(=O)N(C)C[C@@H](OC)[C@H](C)CN(C(C)=O)[C@H](C)CO2`, the inhibition was -1.03%.

For the compound `C[C@@H]1CN([C@H](C)CO)C(=O)c2cc(NS(=O)(=O)c3cccs3)ccc2O[C@@H](C)CCCCO[C@H]1CN(C)Cc1ccc(C(F)(F)F)cc1`, the inhibition was 97.6% (active).

Regarding `CCCNC(=O)C[C@@H]1CC[C@@H]2[C@H](COC[C@H](O)CN2C(=O)c2cc(Cl)cc(Cl)c2)O1`, the inhibition is 3.7%.

Take `C[C@@H]1CN([C@H](C)CO)C(=O)c2cccc(NC(=O)c3nc4ccccc4s3)c2O[C@H]1CN(C)S(=O)(=O)c1ccc(Cl)cc1`: the inhibition is 55.8%.

For the compound `CN(C)CCCNC(=O)C[C@H]1CC[C@H]2[C@@H](COC[C@H](O)CN2C(=O)c2ccncc2)O1`, the inhibition is -84.6%.

As to `O=C(C[C@H]1C[C@H]2c3cc(NC(=O)Cc4ccncc4)ccc3O[C@H]2[C@@H](CO)O1)NCc1cccc(F)c1`, the inhibition is -15.1%.

Take `COC(=O)C[C@@H]1CC[C@@H]2[C@H](COc3ccc(NS(=O)(=O)c4ccccc4F)cc3C(=O)N2C)O1`: the inhibition was 27.2%.

With `COc1ccccc1-c1ccc([C@@H]2[C@@H](CO)N3CCCCN(S(=O)(=O)c4cn(C)cn4)C[C@H]23)cc1`, the inhibition was 42.2%.

As for `CNC(=O)C[C@H]1CC[C@@H]2[C@H](COc3ccc(NC(=O)C(C)C)cc3C(=O)N2C)O1`, the inhibition was -65%.

On to `COCC#Cc1ccc2c(c1)O[C@H](CN(C)C(=O)CC1CC1)[C@@H](C)CN([C@@H](C)CO)S2(=O)=O`, for which the inhibition is 72.2%.

With `C[C@@H]1CN([C@@H](C)CO)C(=O)c2cc(NC(=O)Nc3cccc4ccccc34)ccc2O[C@@H](C)CCCCO[C@H]1CN(C)Cc1ccccc1`, the inhibition was 112% (active).

With `CN1C(=O)c2cc(NC(=O)c3ccccc3)ccc2OC[C@@H]2O[C@H](CC(=O)NCC3CC3)CC[C@@H]21`, the inhibition is -30.4%.

For `C[C@H](CO)N1C[C@H](C)[C@H](CN(C)CC2CC2)OCCCC[C@H](C)Oc2ccc(NC(=O)c3ccncc3)cc2C1=O`, the inhibition is 29.6%.

Consider `COc1ccc(NC(=O)Nc2ccc3c(c2)C(=O)N([C@@H](C)CO)C[C@H](C)[C@@H](CN(C)Cc2ccc4c(c2)OCO4)O3)cc1`, for which the inhibition is 31.2%.

As for `C[C@@H]1CN([C@H](C)CO)C(=O)c2cc(-c3cccc(C#N)c3)cnc2O[C@H]1CN(C)C(=O)C1CCC1`, the inhibition was -99.6%.

For the compound `O=C(C[C@@H]1CC[C@H]2[C@@H](COC[C@H](O)CN2S(=O)(=O)c2ccc(F)cc2)O1)N[C@H]1CCN(Cc2ccccc2)C1`, the inhibition is 67.7%.

On to `COc1ccc(S(=O)(=O)N[C@H]2C=C[C@@H](CC(=O)O)O[C@@H]2CO)cc1`, for which the inhibition was 8.59%.

On to `C[C@@H]1CN([C@@H](C)CO)S(=O)(=O)c2ccc(C3=CCCC3)cc2O[C@H]1CN(C)C(=O)CC1CC1`, for which the inhibition was 36%.

As to `N#C[C@@H]1[C@@H](c2ccc(-c3ccccc3)cc2)[C@@H](CO)N1C(=O)Cc1ccccc1`, the inhibition was 31%.

Consider `O=C(C[C@@H]1CC[C@@H](NC(=O)Nc2ccc(F)cc2)[C@H](CO)O1)NCCN1CCCC1`, for which the inhibition was 30.1%.

For `C[C@@H]1CCCCO[C@H](CN(C)Cc2ccccc2)[C@H](C)CN([C@H](C)CO)C(=O)c2cc(NS(=O)(=O)c3ccc(Cl)cc3)ccc2O1`, the inhibition is 109% (active).

Consider `COc1cccc(NC(=O)Nc2ccc3c(c2)C(=O)N(C)[C@@H]2CC[C@@H](CC(=O)NCCc4ccccc4)O[C@H]2CO3)c1`, for which the inhibition was 52.2%.

In the case of `Cc1ccc(-c2ccc3c(c2)O[C@H](CN(C)C)[C@@H](C)CN([C@@H](C)CO)S3(=O)=O)cc1`, the inhibition is 71.8%.

In the case of `CC(C)C#Cc1ccc2c(c1)O[C@@H](CN(C)CC1CCOCC1)[C@H](C)CN([C@H](C)CO)S2(=O)=O`, the inhibition is 91.2%.

As to `O=C(c1cccnc1)N1CC[C@H]2[C@H](CO)Nc3ccc(-c4ccc(F)cc4)cc3[C@H]21`, the inhibition is 74.7%.

For the compound `O=C(c1cccc(F)c1)N1CC[C@@H]2[C@@H](CO)Nc3ccc(C#Cc4cccc(F)c4)cc3[C@@H]21`, the inhibition was 110% (active).
